From PubChem BioAssay (NCI)
This is part of a sample that, as a whole, favours compounds with a hit. Of some 79,000 tested, about 15% had one in any assay. A number with no mark means an inactive call. Active and inactive are the calls of the source. No stated cut-off is given here; in the data, active means growth inhibition above about 70%; inactive means the rest. Where a SMILES comes first, the peptide text is derived from it. Bridges are numbered along the chain shown (N, C = ends). [ ]: non-standard residue; d: D form. NMeV = CN[CH](C(=O)O)C(C)C; Sar = CNCC(=O)O

Key:
[1] = NCI Yeast Anticancer Drug Screen. Data for the rad50 strain (AID 155);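 further: 0% = growth of vehicle-only cultures of the same strain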; details: S. cerevisiae rad50 strain growth inhibition, stronger effect = higher value
Summary of the method: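 Relative growth inhibition (compound vs vehicle) was measured in yeast with a defined repair-gene alteration.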

[2] = NCI Yeast Anticancer Drug Screen. Data for the mec2-1 strain (AID 157); details: S. cerevisiae mec2-1 strain, stronger effect = higher value
Summary of the method: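 Vehicle-treated cultures served as reference for growth inhibition of compound-exposed mec2-1 yeast.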

[3] = NCI Yeast Anticancer Drug Screen. Data for the sgs1 mgt1 strain (AID 161);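 further: 0% = growth of cultures given vehicle only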; details: S. cerevisiae sgs1 mgt1 strain, stronger effect = higher value
Summary of the method: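 Inhibition of yeast growth, normalised to vehicle-treated controls, is reported for a strain bearing genetic alterations in DNA damage repair.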

[4] = NCI Yeast Anticancer Drug Screen. Data for the cln2 rad14 strain (AID 165);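 further: 0% = growth equal to vehicle treated cultures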; details: S. cerevisiae cln2 rad14 strain, stronger effect = higher value
Summary of the method: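 Each compound was tested on cln2 rad14 yeast. Inhibition of growth was calculated against vehicle-exposed controls.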

[5] = NCI Yeast Anticancer Drug Screen. Data for the bub3 strain (AID 167); details: S. cerevisiae bub3 mutant strain, stronger effect = higher value
Summary of the method: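 Screening used yeast with an engineered genetic alteration affecting cell cycle control. Compound-exposed cultures were compared with vehicle cultures, and reduced growth was taken as inhibition.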

[6] = NCI Yeast Anticancer Drug Screen. Data for the mlh1 rad18 strain (AID 175); details: S. cerevisiae mlh1 rad18 strain growth inhibition, stronger effect = higher value
Summary of the method: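 Vehicle-treated cultures served as the reference for growth inhibition in a yeast strain carrying DNA damage repair alterations exposed to each compound.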

[7] = at 5.0 µM (retest, dose inferred, filed as 0.5)
[8] = at 50.0 µM (retest, dose inferred, filed as 5.0)

SMILES	growth inhibition [1, 7]	growth inhibition [1, 8]	growth inhibition ([1]; at 50.0 µM)	growth inhibition [2, 7]	growth inhibition [2, 8]	growth inhibition ([2]; at 50.0 µM)	growth inhibition [3, 7]	growth inhibition [3, 8]	growth inhibition ([3]; at 50.0 µM)	growth inhibition [4, 7]	growth inhibition [4, 8]	growth inhibition ([4]; at 50.0 µM)	growth inhibition [5, 7]	growth inhibition [5, 8]	growth inhibition ([5]; at 50.0 µM)	growth inhibition [6, 7]	growth inhibition [6, 8]	growth inhibition ([6]; at 50.0 µM)
COc1cc2cnc(-c3ccccc3)cc2cc1OC	14%	71% (active)	43.5%	11%	76% (active)	17.6%	5%	63%	13.9%	-15%	99% (active)	26.9%	48%	99% (active)	81.3% (active)	13%	86% (active)	19.2%
C=C(C)C(CC=C(C)C)Cc1c(O)cc(OC)c2c1OC(c1ccc(O)cc1O)C(O)C2=O (configuration not stated)	29%	22%	34.1%	27%	28%	23.4%	-23%	42%	55.2%	19%	32%	43.9%	-5%	38%	57%	24%	23%	85.3% (active)
CCCCCCCCCCCC[n+]1ccc(C)cc1	33%	99% (active)	98.2% (active)	76% (active)	100% (active)	99.2% (active)	33%	99% (active)	99% (active)	20%	99% (active)	96.8% (active)	80% (active)	99% (active)	98.9% (active)	18%	99% (active)	98.3% (active)
CCCCNCCCNCCCNC(=O)c1csc(-c2csc(CCNC(=O)C(NC(=O)C(C)C(O)C(C)NC(=O)C(NC(=O)c3nc(C(CC(N)=O)NCC(N)C(N)=O)nc(N)c3C)C(OC3OC(CO)C(O)C(O)C3OC3OC(CO)C(O)C(OC(N)=O)C3O)c3cnc[nH]3)C(C)O)n2)n1 (configuration not stated)	97% (active)	99% (active)	93% (active)	98% (active)	99% (active)	93.8% (active)	96% (active)	98% (active)	94% (active)	95% (active)	94% (active)	91.9% (active)	97% (active)	98% (active)	93.9% (active)	98% (active)	99% (active)	92.7% (active)
CC1([N+](=O)[O-])C(=O)C2(N3CCOCC3)CCCC2C1c1ccccc1 (configuration not stated)	-9%	75% (active)	-2%	-7%	99% (active)	-0.3%	-1%	90% (active)	4.95%	1%	40%	-7.7%	-12%	98% (active)	-5.2%	10%	96% (active)	7.65%
CSC(=S)N/N=C/c1cccc(C)n1	13%	71% (active)	95.1% (active)	5%	60%	82.1% (active)	3%	69%	66.2%	-8%	26%	67.7%	1%	72% (active)	86.8% (active)	30%	80% (active)	82.6% (active)
CCOC(CCCl)OCC	0%	2%	7.35%	0%	4%	5.7%	-1%	1%	-2.9%	0%	-5%	89.2% (active)	1%	-3%	2.35%	0%	3%	13.3%
CCOc1ccc2c(c1)n([O-])c1ccccc1[n+]2=O	88% (active)	98% (active)	56%	12%	99% (active)	97.4% (active)	55%	99% (active)	99.2% (active)	31%	98% (active)	98.1% (active)	17%	98% (active)	98.8% (active)	81% (active)	98% (active)	99.1% (active)
CC(C)C1NC(=O)C(N)C(C)OC(=O)C(C(C)C)N(C)C(=O)CN(C)C(=O)C2CCCN2C1=O (configuration not stated) (tested in a mixture with another compound) (H-TVP[Sar][NMeV]; ester 1-C; configuration not given here)	21%	94% (active)	89.1% (active)	10%	97% (active)	92.2% (active)	18%	91% (active)	90.3% (active)	39%	95% (active)	87.5% (active)	16%	96% (active)	90.8% (active)	11%	95% (active)	90.2% (active)
Cc1cc(C2CCCCC2)n(O)c(=O)c1	98% (active)	99% (active)	98.8% (active)	98% (active)	99% (active)	99.2% (active)	98% (active)	99% (active)	99.5% (active)	96% (active)	98% (active)	99.3% (active)	96% (active)	99% (active)	98.7% (active)	98% (active)	99% (active)	99.3% (active)
Cc1cc(NS(=O)(=O)c2ccc(N)cc2)no1.[Ag]	99% (active)	99% (active)	99.4% (active)	100% (active)	99% (active)	99.7% (active)	99% (active)	100% (active)	99.7% (active)	99% (active)	99% (active)	99.5% (active)	99% (active)	99% (active)	99.7% (active)	99% (active)	99% (active)	99.5% (active)
COC(=O)c1ccc2ccccc2c1	5%	15%	47%	-1%	4%	28.1%	1%	4%	22.4%	2%	-4%	24.6%	5%	29%	80.2% (active)	5%	11%	34.3%
Fc1ccc2nncc(SCc3ccccc3)c2c1	1%	97% (active)	97.9% (active)	10%	99% (active)	97.2% (active)	11%	98% (active)	93.2% (active)	3%	95% (active)	91.5% (active)	2%	97% (active)	97% (active)	-2%	98% (active)	95.5% (active)
c1ccc(-c2cc(Nc3ccc4c(c3)OCO4)c3cc(C4CCCCC4)ccc3n2)cc1	10%	95% (active)	79% (active)	6%	96% (active)	83.9% (active)	27%	97% (active)	96.7% (active)	-8%	93% (active)	60.4%	4%	96% (active)	41.2%	7%	94% (active)	98.2% (active)
Clc1c(Cl)c(Cl)c(SC2C3CC4C(C3)C42)c(Cl)c1Cl (configuration not stated)	31%	98% (active)	98.3% (active)	23%	99% (active)	98.8% (active)	27%	97% (active)	98.8% (active)	12%	97% (active)	97.9% (active)	7%	91% (active)	98% (active)	21%	97% (active)	98.4% (active)
O=C(O)/C=C1\c2ccccc2CCC1c1ccc2ccccc2c1 (configuration not stated)	64%	93% (active)	99.7% (active)	27%	85% (active)	99.7% (active)	43%	91% (active)	99.8% (active)	41%	82% (active)	99.3% (active)	47%	85% (active)	99.8% (active)	54%	93% (active)	99.5% (active)
ClC1(Cl)C(Cl)(Cl)C12c1ccccc1-c1ccccc12	14%	94% (active)	98.6% (active)	-26%	97% (active)	98.8% (active)	15%	98% (active)	99% (active)	2%	95% (active)	86.8% (active)	28%	95% (active)	98% (active)	29%	96% (active)	98.6% (active)
CCOC(=O)Nc1ccc(SCC2COC(Cn3ccnc3)(c3ccc(Cl)cc3Cl)O2)cc1 (configuration not stated)	89% (active)	91% (active)	97% (active)	72% (active)	93% (active)	96.2% (active)	84% (active)	94% (active)	49.1%	60%	90% (active)	98% (active)	91% (active)	93% (active)	94.5% (active)	61%	90% (active)	95.2% (active)
Cc1nc2c(nc1C)C(=O)C1=C(C2=O)C2C=CC1CC2	0%	87% (active)	89.8% (active)	-2%	90% (active)	74.6% (active)	2%	94% (active)	94.7% (active)	-3%	68%	57%	24%	94% (active)	93.5% (active)	2%	93% (active)	91.8% (active)
